14 compounds from PubChem BioAssay (NCATS) can be followed below.

Values joined by “and” are separate entries in the source; they are usually repeats but may differ in a detail not shown here. Equal values may be shown once. Results filed as inconclusive are left out. A number with no mark means an inactive call. Active and inactive are the calls of the source. Calls come from the whole dose curve; as a rule, active = well fitted curve in the direction sought with a large enough effect; inconclusive = small, poorly fitted or top-dose-only effect, or another doubt; inactive = no such curve, though single readings can be large; an effect the other way counts as inactive or inconclusive.

In one assay the test system is HeLa. The experiment in a line: Primary qHTS to identify gynecologic anti-cancer compounds using libraries of approved drugs and bioactive compounds (AID 1345084). Note: nearly all actives have a fitted effect of over 55% in size. The following applies: Gynecologic cancer cell panel viability, ATPlite luminescence, 48 h; series mostly up to 57.5 µM. A digest of the protocol:
(§1)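 In this quantitative HTS, cell killing is estimated from loss of ATP-dependent luciferase light. Cells see five compound concentrations over a 48 h exposure.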
(In general: Quantitative high-throughput screening tests each substance at several concentrations.)

The next assay deals with Hek293T. The description is as above. The following applies: Gynecologic cancer cell panel viability, ATPlite luminescence, 48 h, control line for the selectivity index; series mostly up to 57.5 µM. In short, it runs like this: as §1
A further assay deals with JEG-3. The description is as above. The following applies: Gynecologic cancer cell panel viability, ATPlite luminescence, 48 h; series mostly up to 57.5 µM. A digest of the protocol:
as §1
Background: In ATP-based viability assays light output follows the ATP content of the culture.

A further assay relates to OV90. Described as above. The following applies: Gynecologic cancer cell panel viability, ATPlite luminescence, 48 h; series mostly up to 57.5 µM. In short, it runs like this:
as §1

The subject of the next assay is PA-1. The assay is described as above. The following applies: Gynecologic cancer cell panel viability, ATPlite luminescence, 48 h; series mostly up to 57.5 µM. In short, it runs like this: as §1
For the next assay, the system named is SKOV3. The assay is described as above. The following applies: Gynecologic cancer cell panel viability, ATPlite luminescence, 48 h; series mostly up to 57.5 µM. A digest of the protocol: as §1
For the next assay, the system named is Tov-21-G. The description is as above. The following applies: Gynecologic cancer cell panel viability, ATPlite luminescence, 48 h; series mostly up to 57.5 µM. A digest of the protocol: as §1
The next assay concerns Tov112D. Described as above. The following applies: Gynecologic cancer cell panel viability, ATPlite luminescence, 48 h; series mostly up to 57.5 µM. In short, it runs like this:
as §1

A short description of assay [1]: Drug repurposing screens with cells derived from glioblastoma tumor samples (AID 1345199). Note: nearly all actives have a fitted effect of over 40% in size. Note: potency is the fitted concentration of half-maximal effect. The following applies: GBM patient neurospheres viability, ATP luminescence, 48 h. A digest of the protocol: (§2)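 Four patient lines of CD133+ GBM neurospheres were screened at several concentrations; hits were retested in those lines plus three slower-growing GBM lines, using 48-hour treatment and ATP-based viability.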

For the next assay, the system named is astro. The description is as above. The following applies: viability, ATP luminescence, 48 h; series mostly up to 45.9 µM. In short, it runs like this:
as §2

Setting [2] is: at 45.9 µM (top of the series), tumour line B.
Setting [3] is: at 45.9 µM (top of the series), tumour line D.
[4] abbreviates: at 46.1 µM (top of the series), tumour line C.
Setting [5] is: at 20 µM (top of the series), tumour line C.
Where [6] appears, read: at 21.2 µM (top of the series), tumour line B.
[7] abbreviates: at 21.2 µM (top of the series), tumour line D.
The mark [8] stands for this setting: at 21.3 µM (top of the series), tumour line A.
Setting [9] is: at 46 µM (top of the series), tumour line A.
% is set by controls: 0 for no effect and ±100 for the full control effect.

Take `CC(C)(C)C(=O)C(Oc1ccc(Cl)cc1)n1ccnc1` (configuration not stated): the Potency entry in the assay on HeLa, in the assay on Hek293T, in the assay with JEG-3, in the assay on OV90, in the assay with PA-1 and in the assay with SKOV3 was “inactive” in each case. Further, the Potency result in the assay on Tov-21-G, with Tov112D and with astro was “inactive” each time. Besides, the activity, negative = cell killing was -7.03% in [1] (setting [2]), -26.6% in [1] (setting [3]) and -0.0869% in assay [1] (setting [4]). In addition, the Potency in assay [1] (tumour line A) is 12.6 µM (active).
As to `C[C@@H]1C[C@H]2[C@@H]3C[C@H](F)C4=CC(=O)C=C[C@]4(C)[C@@]3(F)[C@@H](O)C[C@]2(C)[C@@]1(O)C(=O)CO`, the Potency result with HeLa, in the assay on Hek293T, with JEG-3, in the assay with OV90, in the assay on PA-1 and with SKOV3 was “inactive” each time. For the same compound, the Potency result in the assay with Tov-21-G, in the assay on Tov112D and with astro was “inactive” each time. Also, the activity, negative = cell killing in assay [1] (setting [5]) was 17.9%; in assay [1] (setting [6]), -15.7%; in assay [1] (setting [7]), -7.98%; in assay [1] (setting [8]) it was -20.6%.
In the case of `NCC(=O)CCC(=O)O`, the Potency result in the assay on HeLa, with Hek293T, in the assay with JEG-3, with OV90, in the assay with PA-1 and in the assay on SKOV3 was “inactive” each time. The Potency result in the assay on Tov-21-G, in the assay with Tov112D and with astro was “inactive” throughout. For the same compound, the activity, negative = cell killing was -16.2% in [1] (setting [2]), -11% in assay [1] (setting [3]), -11% in assay [1] (setting [9]) and -6.71% in [1] (setting [4]).
`O=c1[nH]c(=O)c2[nH]c(=O)[nH]c2[nH]1`: the activity change, negative = cytotoxicity was 4.95% [at 11.6 µM] in the assay on HeLa; 6.53% [at 11.6 µM] in the assay on Hek293T; 3.26% [at 11.6 µM] in the assay on JEG-3; 21.7% [at 11.6 µM] with OV90; 8.45% [at 11.6 µM] in the assay on PA-1; -14.3% [at 11.6 µM] with SKOV3. The activity change, negative = cytotoxicity with Tov-21-G was 19.2% [at 11.6 µM]; in the assay with Tov112D it was -0.835% [at 11.6 µM]. Besides, the activity, negative = cell killing in [1] (setting [2]) is -17.6% and -20.9%; in assay [1] (setting [3]), 16.7% and -10.4%; in assay [1] (setting [9]) it was -18.4% and -8.7%; in assay [1] (setting [4]), -21% and -10.6%. For the same compound, in the assay on astro, the Potency result is “inactive”.
For the compound `O=C1NC(=O)[C@@]2(CCOc3ccc(F)cc32)N1`, the Potency entry in the assay with HeLa, in the assay with Hek293T, in the assay on JEG-3, in the assay with OV90, in the assay with PA-1 and in the assay on SKOV3 was “inactive” in each case. Also, the Potency result in the assay with Tov-21-G, in the assay with Tov112D and with astro was “inactive” each time. The activity, negative = cell killing is -4.87% in [1] (setting [2]), 4.44% in assay [1] (setting [3]), -16.6% in [1] (setting [9]) and -0.68% in [1] (setting [4]).
For the compound `CCCn1cnc2c1c(=O)n(CCCCC(C)=O)c(=O)n2C`, the Potency entry in the assay with HeLa, in the assay with Hek293T, in the assay with JEG-3, in the assay on OV90, in the assay with PA-1 and with SKOV3 was “inactive” in each case. Further, the Potency entry with Tov-21-G, with Tov112D and in the assay with astro was “inactive” in each case. Further, the activity, negative = cell killing in assay [1] (setting [2]) is -7.91%; in [1] (setting [3]) it was -10.9%; in assay [1] (setting [9]), -20.8%; in [1] (setting [4]), 14.2%.
As to `NS(=O)(=O)c1cc2c(cc1Cl)NC(CSCc1ccccc1)=NS2(=O)=O`, the Potency result in the assay with HeLa, in the assay with Hek293T, in the assay on JEG-3, in the assay with OV90, in the assay on PA-1 and in the assay with SKOV3 was “inactive” throughout. Besides, the Potency entry with Tov-21-G, in the assay with Tov112D and in the assay with astro was “inactive” each time. Moreover, the activity, negative = cell killing was 5.29% in [1] (setting [5]), -6.25% in [1] (setting [6]), -24.5% in [1] (setting [7]) and -18.3% in [1] (setting [8]).
Consider `C[C@@H]1CN(c2c(F)c(F)c3c(=O)c(C(=O)O)cn(C4CC4)c3c2F)C[C@H](C)N1`, for which the Potency entry with HeLa, in the assay on Hek293T, in the assay with JEG-3, with OV90, with PA-1 and in the assay on SKOV3 was “inactive” throughout. For the same compound, the Potency entry in the assay on Tov-21-G, with Tov112D and with astro was “inactive” throughout. The activity, negative = cell killing was -1.06% in assay [1] (setting [2]), -13.8% in assay [1] (setting [3]), -28.8% in [1] (setting [9]) and 26.5% in assay [1] (setting [4]).
As to `OC[C@H]1O[C@@H](O[C@@H]2[C@@H](CO)O[C@](O)(CO)[C@H]2O)[C@H](O)[C@@H](O)[C@H]1O`, the Potency entry in the assay on HeLa, in the assay on Hek293T, with JEG-3, in the assay on OV90, with PA-1 and in the assay on SKOV3 was “inactive” each time. In addition, the Potency result with Tov-21-G, in the assay with Tov112D and in the assay with astro was “inactive” in each case. Also, the activity, negative = cell killing in assay [1] (setting [2]) was -1.82%; in assay [1] (setting [3]), 8.93%; in assay [1] (setting [9]) it was -20.9%; in [1] (setting [4]), -24.2%.
For `O=c1[nH]cnc2c1ncn2[C@@H]1O[C@H](CO)[C@@H](O)[C@H]1O`, the Potency result in the assay on HeLa, with Hek293T, in the assay with JEG-3, in the assay with OV90, with PA-1 and in the assay on SKOV3 was “inactive” throughout. Further, the Potency entry with Tov-21-G, in the assay with Tov112D and in the assay on astro was “inactive” in each case. Besides, the activity, negative = cell killing in [1] (setting [2]) was 9.46%; in assay [1] (setting [3]) it was -5.06%; in assay [1] (setting [9]), 7.03%; in assay [1] (setting [4]), 2.71%.
In the case of `O=C1N=C(O)CN1/N=C/c1ccc(-c2ccc([N+](=O)[O-])cc2)o1`, the Potency entry with HeLa, in the assay with Hek293T, with JEG-3, with OV90, in the assay with PA-1 and with SKOV3 was “inactive” throughout. Moreover, the Potency entry in the assay with Tov-21-G, in the assay on Tov112D and in the assay on astro was “inactive” each time. The activity, negative = cell killing in assay [1] (setting [2]) is -7.61%; in assay [1] (setting [3]), 2.91%; in [1] (setting [9]), -22.1%; in assay [1] (setting [4]), -1.99%.
For the compound `CC1(C)Oc2ccc(C#N)cc2[C@@H](N2CCCC2=O)[C@@H]1O`, the Potency entry in the assay on HeLa, in the assay on Hek293T, in the assay on JEG-3, in the assay with OV90, with PA-1 and with SKOV3 was “inactive” in each case. Also, the Potency result in the assay with Tov-21-G, in the assay on Tov112D and with astro was “inactive” in each case. For the same compound, the activity, negative = cell killing in [1] (setting [2]) was -7.82% and 2.52%; in assay [1] (setting [3]), -4.19% and -0.466%; in assay [1] (setting [9]), -32.5% and -12.3%; in [1] (setting [4]), -7.78% and -4.72%.
With `O=c1cc[nH]c(=O)[nH]1`, the Potency entry in the assay with HeLa, in the assay on Hek293T, in the assay on JEG-3, in the assay with OV90, in the assay on PA-1 and in the assay with SKOV3 was “inactive” each time. Also, the Potency entry with Tov-21-G, in the assay on Tov112D and in the assay on astro was “inactive” throughout. Moreover, the activity, negative = cell killing in [1] (setting [2]) is -1.25%; in [1] (setting [3]), -13.5%; in assay [1] (setting [9]) it was -25.6%; in assay [1] (setting [4]), -13%.
`O=C(O)c1ccccc1-c1ccc(C(F)(F)F)cc1`: the Potency result with HeLa, with Hek293T, with JEG-3, in the assay on OV90, in the assay with PA-1 and in the assay on SKOV3 was “inactive” each time. The Potency entry in the assay on Tov-21-G, in the assay on Tov112D and with astro was “inactive” in each case. Further, the activity, negative = cell killing in assay [1] (setting [2]) was -7.48%; in assay [1] (setting [3]), -6.37%; in assay [1] (setting [9]) it was -14.4%; in [1] (setting [4]), 1.99%.
